Results: PubChem BioAssay AID1159580 (chemical genetic matrix, 2015)
Several values for one entry are separate records, joined by “and”; a condition that tells them apart may be missing. Identical values can stand only once. Screen size: about 5,500 compounds; about 2,000 (36%) were called active. Another 18% or so got no clear call; they are omitted. No stated cut-off is given here; in the data, active means normalized growth mostly below about 0.91 (no sharp cut-off); inconclusive means no clear call, values can overlap the other calls; inactive means mostly above about 0.92. This is one part of the list.

Test: chemical genetic growth profiling, strain panel (AID 1159580);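 further: tested at 20 µM; growth read once vehicle control cultures reached saturation at 30 °C; 1 = growth at the plate median or of vehicle wells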
Settings: S. cerevisiae deletion strains, growth OD

Measured: normalized growth

NNC(=O)c1ccncc1
inactive: locus YAL013W, strain DEP1, stronger effect = lower value 1.01 | locus YAL021C, strain ccr4, stronger effect = lower value 1.01 | locus YAL026C, strain drs2, stronger effect = lower value 0.991 | locus YAL030W, strain snc1, stronger effect = lower value 1.03 | locus YBL061C, strain skt5, stronger effect = lower value 1.01 | locus YBR009C, strain hhf1, stronger effect = lower value 0.986 | locus YBR021W, strain FUR4, stronger effect = lower value 1.01 | locus YBR023C, strain chs3, stronger effect = lower value 1.01 | locus YBR171W, strain sec66, stronger effect = lower value 1.02 | locus YBR229C, strain ROT2, stronger effect = lower value 1.01 | locus YBR231C, strain swc5, stronger effect = lower value 1.03 | locus YBR279W, strain paf1, stronger effect = lower value 1.01 | locus YCL011C, strain gbp2, stronger effect = lower value 0.984 | locus YCL016C, strain dcc1, stronger effect = lower value 0.981 | locus YCL029C, strain bik1, stronger effect = lower value 1 | locus YCL061C, strain MRC1, stronger effect = lower value 1.02 | locus YCL069W, strain vba3, stronger effect = lower value 1.02 | locus YCR088W, strain abp1, stronger effect = lower value 1.02 | locus YDL005C, strain med2, stronger effect = lower value 1.01 | locus YDL035C, strain GPR1, stronger effect = lower value 1.01 | locus YDL040C, strain nat1, stronger effect = lower value 1 | locus YDL074C, strain BRE1, stronger effect = lower value 1.03 | locus YDL101C, strain DUN1, stronger effect = lower value 1.01 | locus YDL185W, strain tfp1, stronger effect = lower value 0.991 | locus YDL192W, strain arf1, stronger effect = lower value 0.995 | locus YDR001C, strain nth1, stronger effect = lower value 1.02 | locus YDR069C, strain doa4, stronger effect = lower value 1.02 | locus YDR101C, strain arx1, stronger effect = lower value 0.997 | locus YDR137W, strain rgp1, stronger effect = lower value 0.989 | locus YDR159W, strain sac3, stronger effect = lower value 0.943 | locus YDR162C, strain NBP2, stronger effect = lower value 1.02 | locus YDR195W, strain ref2 1 | locus YDR297W, strain sur2, stronger effect = lower value 1.01 | locus YDR318W, strain mcm21, stronger effect = lower value 0.993 | locus YDR334W, strain swr1, stronger effect = lower value 1.01 | locus YDR335W, strain msn5, stronger effect = lower value 1.01 | locus YDR388W, stronger effect = lower value 0.992 | locus YDR392W, strain spt3, stronger effect = lower value 0.941 | locus YDR502C, strain sam2, stronger effect = lower value 0.993 | locus YEL003W, strain gim4, stronger effect = lower value 1.04 | locus YEL037C, strain rad23, stronger effect = lower value 1.02 | locus YEL061C, strain CIN8 (second series), stronger effect = lower value 1.01 | locus YEL061C, strain CIN8, stronger effect = lower value 1.01 | locus YER015W, strain faa2, stronger effect = lower value 1.01 | locus YER016W, strain bim1, stronger effect = lower value 1 | locus YER110C, stronger effect = lower value 0.988 | locus YER111C, strain swi4, stronger effect = lower value 1.01 | locus YER155C, strain BEM2 (second series), stronger effect = lower value 1.03 | locus YER155C, strain BEM2, stronger effect = lower value 1.01 | locus YER167W, strain BCK2, stronger effect = lower value 1 | locus YFR010W, strain ubp6, stronger effect = lower value 1.02 | locus YGL078C, strain dbp3, stronger effect = lower value 0.992 | locus YGL086W, strain mad1, stronger effect = lower value 1.01 | locus YGL167C, strain pmr1, stronger effect = lower value 1 | locus YGL173C, strain kem1, stronger effect = lower value 1.05 | locus YGL227W, strain vid30, stronger effect = lower value 1.02 | locus YGL240W, strain doc1, stronger effect = lower value 1.02 | locus YGL248W, strain PDE1, stronger effect = lower value 1.01 | locus YGL253W, strain hxk2, stronger effect = lower value 1.01 | locus YGR135W, strain pre9, stronger effect = lower value 0.971 | locus YGR252W, strain gcn5, stronger effect = lower value 0.943 | locus YHR013C, strain ard1, stronger effect = lower value 0.962 | locus YHR027C, strain rpn1, stronger effect = lower value 1.02 | locus YHR030C, strain SLT2, stronger effect = lower value 1 | locus YHR079C, strain IRE1 (second series), stronger effect = lower value 0.998 | locus YHR079C, strain IRE1, stronger effect = lower value 1.01 | locus YHR094C, strain hxt1, stronger effect = lower value 0.989 | locus YHR129C, strain ARP1, stronger effect = lower value 1.01 | locus YHR142W, strain chs7, stronger effect = lower value 1.01 | locus YHR200W, strain rpn10, stronger effect = lower value 1 | locus YIL066C, strain RNR3, stronger effect = lower value 1.02 | locus YIL073C, strain SPO22, stronger effect = lower value 1.01 | locus YIL125W, strain kgd1, stronger effect = lower value 1.01 | locus YIR030C, strain dcg1, stronger effect = lower value 1 | locus YJL092W, strain hpr5, stronger effect = lower value 1.01 | locus YJL095W, strain BCK1 (second series), stronger effect = lower value 1.01 | locus YJL095W, strain BCK1, stronger effect = lower value 1.02 and 0.991 | locus YJL115W, strain asf1, stronger effect = lower value 1.01 | locus YJL129C, strain trk1, stronger effect = lower value 1.02 | locus YJL134W, strain LCB3, stronger effect = lower value 1.01 | locus YJL154C, strain vps35, stronger effect = lower value 1.01 | locus YJL164C, strain tpk1, stronger effect = lower value 0.991 | locus YJL166W, strain qcr8, stronger effect = lower value 1.03 | locus YJL168C, strain set2, stronger effect = lower value 0.992 | locus YJL187C, strain SWE1 (second series), stronger effect = lower value 1.01 | locus YJR043C, strain POL32, stronger effect = lower value 1.01 | locus YJR066W, strain TOR1, stronger effect = lower value 0.932
